Laboratory results as given in ChEMBL document CHEMBL3988442, “University of Dundee, Small-Polar-MMV Screening Library” (2021).
For some of these results: Entries with a potency or affinity are not part of this list.

Legend:
Parameters in all cases: scale not given: direction of the effect not stated beside the values
[1] = target: Protein translocase subunit SecA (Escherichia coli (strain K12)) (UniProt P10408); test: Assay to Identify E. coli SecA ATPase Inhibitors; format: functional; settings: 30 µM
Sequence of Protein translocase subunit SecA (Escherichia coli (strain K12)) (P10408 whole entry): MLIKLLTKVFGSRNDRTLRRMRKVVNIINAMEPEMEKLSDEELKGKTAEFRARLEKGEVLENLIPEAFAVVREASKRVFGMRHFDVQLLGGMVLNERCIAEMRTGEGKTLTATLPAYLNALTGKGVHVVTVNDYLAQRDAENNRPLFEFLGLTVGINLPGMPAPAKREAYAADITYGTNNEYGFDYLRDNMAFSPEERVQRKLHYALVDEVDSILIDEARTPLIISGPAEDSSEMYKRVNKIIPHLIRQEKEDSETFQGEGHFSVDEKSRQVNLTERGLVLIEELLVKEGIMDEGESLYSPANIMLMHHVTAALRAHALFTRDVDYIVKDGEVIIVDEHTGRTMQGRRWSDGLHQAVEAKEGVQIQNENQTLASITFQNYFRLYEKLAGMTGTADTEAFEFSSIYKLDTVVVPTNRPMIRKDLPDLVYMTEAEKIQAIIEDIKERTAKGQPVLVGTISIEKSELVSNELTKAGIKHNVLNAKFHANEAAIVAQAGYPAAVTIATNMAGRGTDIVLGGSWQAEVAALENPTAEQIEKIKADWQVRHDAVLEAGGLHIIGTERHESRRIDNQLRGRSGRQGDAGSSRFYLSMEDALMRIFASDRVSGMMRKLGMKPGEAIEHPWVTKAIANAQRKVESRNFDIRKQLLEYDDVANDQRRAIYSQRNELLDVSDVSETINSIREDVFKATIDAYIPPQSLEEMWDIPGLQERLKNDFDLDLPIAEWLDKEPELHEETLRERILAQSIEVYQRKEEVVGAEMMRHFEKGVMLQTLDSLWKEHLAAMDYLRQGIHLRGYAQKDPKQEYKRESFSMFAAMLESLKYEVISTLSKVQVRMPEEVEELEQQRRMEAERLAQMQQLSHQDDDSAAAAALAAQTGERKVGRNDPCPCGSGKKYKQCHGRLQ

[2] = target: T1, Ubiquitin-activating enzyme e1, putative (Leishmania donovani (strain BPK282A1)) (UniProt E9BSI1); test: Leishmania donovani Ubiquitin Activating Enzyme (LdE1); format: functional; settings: 30 µM
T1 sequence (whole entry): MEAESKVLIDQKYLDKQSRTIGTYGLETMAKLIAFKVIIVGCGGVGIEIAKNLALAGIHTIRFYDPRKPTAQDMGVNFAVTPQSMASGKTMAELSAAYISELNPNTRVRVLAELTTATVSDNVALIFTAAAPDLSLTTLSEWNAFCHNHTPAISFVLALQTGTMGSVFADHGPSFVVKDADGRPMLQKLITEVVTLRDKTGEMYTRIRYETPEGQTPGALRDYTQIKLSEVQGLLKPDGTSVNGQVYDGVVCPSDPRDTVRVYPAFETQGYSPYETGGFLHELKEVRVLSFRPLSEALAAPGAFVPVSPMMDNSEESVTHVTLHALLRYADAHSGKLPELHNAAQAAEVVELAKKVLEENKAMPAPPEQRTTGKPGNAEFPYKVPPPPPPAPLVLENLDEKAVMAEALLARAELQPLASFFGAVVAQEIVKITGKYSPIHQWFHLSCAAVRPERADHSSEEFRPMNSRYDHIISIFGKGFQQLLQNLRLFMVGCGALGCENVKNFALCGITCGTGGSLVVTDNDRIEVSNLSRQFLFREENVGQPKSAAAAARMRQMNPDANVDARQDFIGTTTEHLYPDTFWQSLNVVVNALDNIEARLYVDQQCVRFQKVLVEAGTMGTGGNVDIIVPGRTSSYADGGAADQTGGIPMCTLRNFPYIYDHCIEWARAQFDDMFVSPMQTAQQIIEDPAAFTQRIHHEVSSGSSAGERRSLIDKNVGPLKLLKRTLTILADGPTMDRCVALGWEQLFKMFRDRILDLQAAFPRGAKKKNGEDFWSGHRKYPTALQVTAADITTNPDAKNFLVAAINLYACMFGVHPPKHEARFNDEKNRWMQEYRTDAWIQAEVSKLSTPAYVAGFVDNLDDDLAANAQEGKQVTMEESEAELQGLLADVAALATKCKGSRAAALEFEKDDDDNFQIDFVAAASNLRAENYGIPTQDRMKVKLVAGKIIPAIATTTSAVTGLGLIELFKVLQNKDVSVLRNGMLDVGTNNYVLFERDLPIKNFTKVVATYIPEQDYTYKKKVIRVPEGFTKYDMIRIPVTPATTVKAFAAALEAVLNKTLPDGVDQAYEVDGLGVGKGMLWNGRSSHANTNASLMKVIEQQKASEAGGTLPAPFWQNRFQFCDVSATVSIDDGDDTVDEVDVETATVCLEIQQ

[3] = target: AMP-activated protein kinase, AMPK (Homo sapiens) (UniProt P54646+O43741+P54619+Q9UGJ0+Q9Y478+Q13131+Q9UGI9); test: AMP-dependent Kinase enzyme assay. An in vitro enzyme assay that detects ADP turnover that is directly proportional to AMPK activity. This uses naive AMPK that is activated during the assay with MK-8722; format: functional; settings: 30 µM
[4] = target: Sialic acid-binding Ig-like lectin 9 (Homo sapiens) (UniProt Q9Y336); test: Hs-Siglec9 ALPHAscreen SOP 20170721; settings: 10 µM
Sequence of Sialic acid-binding Ig-like lectin 9 (Homo sapiens) (Q9Y336 whole entry): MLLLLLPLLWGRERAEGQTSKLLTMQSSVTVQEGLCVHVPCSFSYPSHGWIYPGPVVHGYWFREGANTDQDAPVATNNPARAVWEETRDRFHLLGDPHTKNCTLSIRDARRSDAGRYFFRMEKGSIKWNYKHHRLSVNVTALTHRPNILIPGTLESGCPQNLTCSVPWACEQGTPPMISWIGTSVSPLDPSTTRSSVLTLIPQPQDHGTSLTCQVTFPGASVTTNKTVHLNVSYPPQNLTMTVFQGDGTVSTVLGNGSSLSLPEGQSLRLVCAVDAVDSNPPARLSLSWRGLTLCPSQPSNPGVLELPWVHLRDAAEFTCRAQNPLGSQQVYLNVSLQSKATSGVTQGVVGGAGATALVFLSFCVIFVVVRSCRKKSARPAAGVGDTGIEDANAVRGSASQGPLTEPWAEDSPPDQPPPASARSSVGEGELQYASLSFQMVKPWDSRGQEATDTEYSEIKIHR

Trypanosoma cruzi = test: Trypanosoma cruzi phosphomannomutase and mannose-1-phosphate guanylyltransferase assay; format: functional; settings: 10 µM
[5] = target: T2, Arginase-2, mitochondrial (Homo sapiens) (UniProt P78540); test: in vitro enzyme assay to detect the production of urea directly proportional to the activity of Arginase II; format: functional; settings: 33.3 µM; note: in the data most compounds retested in dose-response had high values
T2 sequence (whole entry): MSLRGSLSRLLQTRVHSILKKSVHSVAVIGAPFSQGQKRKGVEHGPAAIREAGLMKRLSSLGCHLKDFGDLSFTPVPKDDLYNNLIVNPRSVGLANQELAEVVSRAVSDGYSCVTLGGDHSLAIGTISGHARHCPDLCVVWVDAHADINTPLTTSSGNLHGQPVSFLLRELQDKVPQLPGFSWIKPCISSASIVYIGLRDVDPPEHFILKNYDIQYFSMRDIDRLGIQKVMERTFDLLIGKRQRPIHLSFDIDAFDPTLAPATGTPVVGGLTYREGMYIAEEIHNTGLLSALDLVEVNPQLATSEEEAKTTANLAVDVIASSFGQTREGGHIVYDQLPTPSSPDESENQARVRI

[6] = target: T3, Proteasome subunit beta (Trypanosoma cruzi) (UniProt O96673); test: Trypanosoma cruzi proteasome chymotrypsin-like activity (TcProtChymo) assay.; note: in the data most compounds retested in dose-response had high values; format: functional; settings: 9.37 µM
T3 sequence (whole entry): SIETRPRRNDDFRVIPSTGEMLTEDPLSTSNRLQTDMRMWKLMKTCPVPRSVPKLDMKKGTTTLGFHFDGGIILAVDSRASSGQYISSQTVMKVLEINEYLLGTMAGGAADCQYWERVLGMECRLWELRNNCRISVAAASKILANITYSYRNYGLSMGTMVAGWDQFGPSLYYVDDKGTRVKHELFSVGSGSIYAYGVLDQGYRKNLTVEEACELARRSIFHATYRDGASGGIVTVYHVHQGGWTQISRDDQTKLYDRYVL

Homo sapiens = organism: Homo sapiens; test: To identify inhibition of the IFN signalling (Jak-Stat) pathway via expression of an eGFP reporter gene under the control of an IFN-stimulated response element (ISRE) containing MxA promoter.; format: functional; settings: 30 µM
[7] = target: T4, Tyrosyl-tRNA synthetase, putative (Trypanosoma cruzi (strain CL Brener)) (UniProt Q4DSP6); test: Trypanosoma cruzi tyrosyl tRNA synthetase (TcYRS) _High Tyrosine SOP; format: functional; settings: 30 µM; note: in the data most compounds retested in dose-response had high values
T4 sequence (whole entry): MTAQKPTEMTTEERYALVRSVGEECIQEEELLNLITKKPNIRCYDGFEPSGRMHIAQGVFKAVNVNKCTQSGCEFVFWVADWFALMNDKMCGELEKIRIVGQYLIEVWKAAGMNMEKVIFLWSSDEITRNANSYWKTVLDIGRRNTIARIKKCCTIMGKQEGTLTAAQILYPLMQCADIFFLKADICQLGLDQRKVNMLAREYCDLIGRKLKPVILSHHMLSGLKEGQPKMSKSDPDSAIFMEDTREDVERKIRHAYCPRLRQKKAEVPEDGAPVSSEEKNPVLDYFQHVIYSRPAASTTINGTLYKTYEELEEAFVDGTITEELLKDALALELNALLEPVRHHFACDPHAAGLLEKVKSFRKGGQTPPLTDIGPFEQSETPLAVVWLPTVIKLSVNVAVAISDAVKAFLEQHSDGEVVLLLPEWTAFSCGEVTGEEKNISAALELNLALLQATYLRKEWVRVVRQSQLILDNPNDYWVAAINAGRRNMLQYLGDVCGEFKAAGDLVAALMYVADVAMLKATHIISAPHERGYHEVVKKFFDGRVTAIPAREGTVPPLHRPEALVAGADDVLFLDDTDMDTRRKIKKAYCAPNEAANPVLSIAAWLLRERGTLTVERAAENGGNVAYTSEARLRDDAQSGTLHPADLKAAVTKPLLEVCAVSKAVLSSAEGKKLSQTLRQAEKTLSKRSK

[8] = target: T4, Tyrosyl-tRNA synthetase, putative (Trypanosoma cruzi (strain CL Brener)); test: Trypanosoma cruzi tyrosyl tRNA synthetase (TcYRS) SOP; format: functional; settings: 30 µM
[9] = target: Chromo domain-containing protein 1 (Saccharomyces cerevisiae (strain ATCC 204508 / S288c) (Baker's yeast)) (UniProt P32657); test: ScCHD-1 Enzyme Inhibition Assay; format: functional; settings: 30 µM; note: in the data most compounds retested in dose-response had high values
Sequence of Chromo domain-containing protein 1 (Saccharomyces cerevisiae (strain ATCC 204508 / S288c) (Baker's yeast)) (P32657 whole entry, the tested form may be a part): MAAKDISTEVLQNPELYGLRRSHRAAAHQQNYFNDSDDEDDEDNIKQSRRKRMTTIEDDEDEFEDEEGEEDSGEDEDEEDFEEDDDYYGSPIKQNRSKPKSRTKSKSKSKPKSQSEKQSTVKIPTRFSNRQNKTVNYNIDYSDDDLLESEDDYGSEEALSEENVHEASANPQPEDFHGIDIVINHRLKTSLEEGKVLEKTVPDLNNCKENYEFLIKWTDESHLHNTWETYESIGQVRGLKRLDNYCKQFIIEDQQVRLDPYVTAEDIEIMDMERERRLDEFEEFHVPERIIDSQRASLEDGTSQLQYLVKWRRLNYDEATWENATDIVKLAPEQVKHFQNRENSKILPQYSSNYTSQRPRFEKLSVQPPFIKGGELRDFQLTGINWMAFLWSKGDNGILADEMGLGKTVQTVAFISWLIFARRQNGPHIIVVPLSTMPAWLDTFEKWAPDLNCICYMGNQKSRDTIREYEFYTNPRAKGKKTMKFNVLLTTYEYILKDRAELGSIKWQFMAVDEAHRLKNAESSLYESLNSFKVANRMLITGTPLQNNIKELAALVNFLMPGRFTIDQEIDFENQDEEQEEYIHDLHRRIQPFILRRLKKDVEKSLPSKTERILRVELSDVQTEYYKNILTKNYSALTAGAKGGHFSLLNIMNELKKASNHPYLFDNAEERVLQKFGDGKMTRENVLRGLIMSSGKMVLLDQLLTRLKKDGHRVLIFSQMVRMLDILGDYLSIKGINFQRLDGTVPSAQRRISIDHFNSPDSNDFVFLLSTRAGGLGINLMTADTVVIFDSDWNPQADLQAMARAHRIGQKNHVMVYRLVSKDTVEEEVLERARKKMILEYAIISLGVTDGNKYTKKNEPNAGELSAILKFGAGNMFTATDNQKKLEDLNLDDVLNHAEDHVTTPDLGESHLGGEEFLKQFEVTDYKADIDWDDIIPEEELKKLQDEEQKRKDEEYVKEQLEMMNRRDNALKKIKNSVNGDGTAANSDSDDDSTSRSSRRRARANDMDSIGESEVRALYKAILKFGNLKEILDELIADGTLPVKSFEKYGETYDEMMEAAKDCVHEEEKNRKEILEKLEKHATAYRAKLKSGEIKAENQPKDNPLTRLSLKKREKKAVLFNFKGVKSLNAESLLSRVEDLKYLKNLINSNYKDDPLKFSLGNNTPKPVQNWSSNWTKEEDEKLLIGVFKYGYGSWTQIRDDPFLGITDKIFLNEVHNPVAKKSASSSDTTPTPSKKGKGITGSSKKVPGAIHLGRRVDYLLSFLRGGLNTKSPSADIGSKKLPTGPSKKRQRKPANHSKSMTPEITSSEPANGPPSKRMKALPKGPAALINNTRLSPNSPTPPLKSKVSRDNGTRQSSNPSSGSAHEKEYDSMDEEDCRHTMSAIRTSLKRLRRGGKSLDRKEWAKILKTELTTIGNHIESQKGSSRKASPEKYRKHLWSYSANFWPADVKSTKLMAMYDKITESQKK

| SMILES | Percent Effect [1] [%] | Percent Effect [2] [%] | Percent Effect [3] [%] | Percent Effect [4] [%] | Percent Effect (Trypanosoma cruzi) [%] | Percent Effect [5] [%] | Percent Effect [6] [%] | Percent Effect (Homo sapiens) [%] | Percent Effect [7] [%] | Percent Effect [8] [%] | Percent Effect [9] [%] |
| --- | --- | --- | --- | --- | --- | --- | --- | --- | --- | --- | --- |
| CCO[C@@H]1CC[C@H]2[C@H]1OCCN2C(=O)C1CCOCC1 | -5.85 | 21.6 | -7.07 | 5.16 | 3.32 | 3.33 | 18.2 | 2.97 | 10.9 | 1.22 | -4.28 |
| CCN1CCN(c2ccc(F)cc2C(C)NCc2ccncc2)CC1 (stereo unspecified) | -5.73 | 0 | -10.3 | -1.77 | -2.25 | -3.72 | 9.7 | 6.08 | 3.23 | 6.17 | -0.559 |
| c1ccc(CN2CC[C@@H]3O[C@@H](COCC4CCOCC4)CC[C@@H]32)nc1 | -4.64 | 10.7 | 1.98 | -3.4 | -0.394 | 2.1 | 12.4 | -2.6 | 2.13 | 8.97 | -2.41 |
| CN(C)C(=O)c1ccc2c(c1)N(C)C(CC(=O)NC(C)(C)CO)CO2 (stereo unspecified) | -8.01 | -4.17 | -3.33 | 3.27 | -2.82 | -2.21 | 10.7 | -2.49 | -2.1 | -5.13 | 0.823 |
| CN1CCC(C(=O)NCc2nncn2-c2ccccc2)CC1=O (stereo unspecified) | -2.63 | 5.41 | -5.14 | 5.74 | -3.87 | -2 | 0 | 13.5 | 4.43 | 1.24 | -2.07 |
| Cc1ncsc1C(=O)Nc1cccc(OCC(F)F)n1 | -4.44 | 2.63 | 10.6 | 1.18 | -4.19 | -8.28 | 22.5 | 31.7 | 3.19 | 7.79 | -0.476 |
| Cc1cc(C(=O)N2CC[C@@H]3CN(c4ncccn4)CCO[C@@H]3C2)c(C)o1 | -0.56 | 16.2 | -3.77 | -14.6 | 0.0978 | 6.69 | 29 | -4.39 | 6.49 | 20.5 | -4.19 |
| N#Cc1cn(CC(=O)NC2CC2)c2ccc(Br)cc2c1=O | -3.54 | -2.67 | -3.82 | -2.14 | -1.27 | 2.6 | 14.7 | -0.582 | 0.546 | -3.7 | 74.8 |
| O=C(CCc1ccc(=O)[nH]n1)N1CCCC(COc2ccc(F)cc2)C1 (stereo unspecified) | -2.1 | 1.39 | -1.82 | -3.84 | 1.85 | 2.65 | 16.3 | 5.9 | 6.32 | 12.8 | -1.89 |
| CC(CCN1CCn2nc(CNC(=O)N(C)C)cc2C1)c1ccccc1 (stereo unspecified) | -0.0552 | 5.41 | -1.77 | 16.6 | 4.25 | 8.1 | 6.9 | 16.3 | 6.88 | 19.5 | -3.46 |
| Cc1ccc(C2CCCCCN2Cc2cn(C)nc2C)cc1 (stereo unspecified) | -2.53 | 5.2 | 1.3 | 6.91 | 4.83 | 1.94 | 5.92 | -15 | 8.47 | 19.2 | -11.2 |
